A selection: hits, their analogues and other compounds. The true share with any hit is near 3.6%.
MazF activator – MazEF (E. coli) toxin RNase activation; P0AE70; FAM/BHQ RNA-DNA oligo cleavage fluorescence, 5 h; activation, % at 20 µM; 350,000 compounds, 0.32% hits; AID 504720; in the data active = activation above about 50%
Target sequence (P0AE70 whole entry, looked up): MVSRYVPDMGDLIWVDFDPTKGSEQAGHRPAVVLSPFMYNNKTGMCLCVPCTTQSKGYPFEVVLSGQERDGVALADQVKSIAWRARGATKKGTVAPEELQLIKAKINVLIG
Bead autofluor – flagged as autofluorescent in microsphere protease counterscreen. 360,000 compounds, 3.1% hits. compound autofluorescence counterscreen, microsphere flow cytometry; stronger effect = higher value. fluorescence intensity (test concentration not listed); in the data active = fluorescence intensity above about 16000; inconclusive = no clear call, values can overlap the other calls
Anthrax LF prot – blocks Bacillus anthracis lethal factor protease; inhibition, % at 10 µM; 360,000 compounds, 0.12% hits; multiplex microsphere protease cleavage assay, LF; P15917; AID 588501
BoNT F protease – blocks Botulinum neurotoxin F light chain protease; Multiplex microsphere protease cleavage assay, flow cytometry; 360,000 compounds, 0.22% hits; inhibition, % at 10 µM; in the data active = inhibition above about 35%, passing the limit was not always enough; inconclusive = no clear call, values can overlap the other calls
BoNT-A LC inh2 – inhibitors of Botulinum neurotoxin A light chain protease; multiplex microsphere protease substrate cleavage, flow cytometry; inhibition, % at 10 µM; 360,000 compounds, 0.17% hits; AID 588499
Hits are given with their value; . = inactive; ? = inconclusive; / = no result shown; + = active, no number. Cut-off read from the data, not from the text of the source, unless noted: active = inhibition above about 30%; inconclusive = no clear call, values can overlap the other calls; inactive = below that.

SMILES	MazF activator	Bead autofluor	Anthrax LF prot	BoNT F protease	BoNT-A LC inh2
CCN(CC)S(=O)(=O)c1cc(C(=O)Oc2cccc(-c3cnc4ccccc4n3)c2)ccc1OC	.	.	.	.	.
Cc1scc(C(=O)NCc2ccco2)c1-c1ccccc1	.	20412	.	.	.
CCN1C(=O)[C@H]2[C@@H](c3ccc(-c4ccc(OC)cc4)cc3)N[C@@](CC(C)C)(C(=O)OC)[C@H]2C1=O	.	.	.	.	.
CCN(C(=O)CCS(=O)(=O)c1ccc2c(c1)oc(=O)n2C)c1ccc(OC)cc1	.	.	.	.	.
O=C(NCc1ccccn1)c1cccs1	.	17079	.	.	?
CC(C)n1nc(C(=O)OCC(=O)NCCc2ccc(S(N)(=O)=O)cc2)c2ccccc2c1=O	.	.	.	.	.
CN(CC(=O)Nc1ccccc1Cl)C(=O)Cn1cc(C(F)(F)F)cc(Cl)c1=O	.	.	.	.	.
CCOc1cc(/C=N/Nc2ccccc2Cl)ccc1OCC(=O)O	.	.	.	.	.
COc1ccccc1-c1cc(-c2ccccc2)nc(SCC(=O)O)c1C#N	.	.	.	.	.
Cc1ccc(C(=O)CCC(=O)OCC(=O)N(CC(C)C)c2c(N)n(Cc3ccccc3)c(=O)[nH]c2=O)cc1	.	.	.	.	.
Cc1ccc(S(=O)(=O)N2CCN=C2SCc2ccc(Cl)c(Cl)c2)cc1	+	.	.	.	.
N#CCSc1nc2ccc(N3CCCCC3)cc2c(=O)n1Cc1ccccc1	.	29809	.	.	.
CCC1Oc2ccc(C)cc2N(CC(=O)NCCC2=CCCCC2)C1=O (centres undefined)	.	18757	.	.	?
CC(C)NC(=O)c1cc(-n2cnnc2)ccc1Cl	.	20045	.	.	.
O=C(OCc1nc2ccccc2s1)c1ccc(Br)s1	.	23134	.	.	.
Cc1noc(NS(=O)(=O)c2ccc(N/C=C/C(=O)c3ccncc3)cc2)c1C	.	16425	.	.	?
Clc1c(-c2ccccc2)nc2ccccn12	.	.	.	?	.
CCOCCCNC(=O)c1ccc(N2CCCC2)c(NS(=O)(=O)c2ccc(C)cc2)c1	.	.	.	.	.
CN(C)c1ccc(C=C2C=Cc3ccccc32)cc1	97.6	.	.	.	.
N#C/C(=C/c1ccc(-c2ccccc2[N+](=O)[O-])o1)C(N)=O	54	.	.	.	.
COc1cc(C(=O)Oc2cc(N)n(S(=O)(=O)c3ccc(F)cc3)n2)cc(OC)c1OC	245	.	.	.	.
Cc1cc(NS(=O)(=O)c2ccc(CC(C)C)cc2)no1	.	18585	.	.	.
CC(Oc1ccc(Cl)cc1Cl)C(=O)NC1CCSC1=O (centres undefined)	.	22259	.	.	.
CCOC(=O)CSc1nc2cc(C(=O)NCC3CCCO3)ccc2c(=O)n1Cc1ccco1 (centres undefined)	.	22243	.	.	.
Cc1noc(C)c1S(=O)(=O)Nc1ccc2c(c1)C(=O)N([C@H](C)CO)C[C@H](C)[C@@H](CN(C)S(=O)(=O)c1ccc(F)cc1)O2	.	.	.	.	.
SMILES	MazF activator	Bead autofluor	Anthrax LF prot	BoNT F protease	BoNT-A LC inh2
Cc1ccc(N(Cc2ccccc2)C(=O)Cc2ccc(S(=O)(=O)N3CCOCC3)s2)cc1	.	.	.	.	.
O=C(OCCNC(=O)c1ccc2ccccc2n1)c1ccc(F)cc1	.	16884	.	.	?
CCn1cc(C(=O)NCC(OC)OC)c(=O)c2cc(S(=O)(=O)N3CCC(C)CC3)ccc21	.	.	.	.	.
CCOc1ccc(NS(=O)(=O)c2ccc(-c3coc(C)n3)cc2)cc1	.	.	.	.	.
CC(=O)Nc1cccc(C(=O)OC(C(=O)c2ccc(C)c(C)c2)c2ccccc2)c1 (centres undefined)	.	19826	.	.	.
Nc1nc(CSc2ncn(-c3ccccc3)n2)cs1	.	22447	.	.	.
CC(=O)c1ccccc1C(=O)N1CCCC(C(=O)c2ccc(C(F)(F)F)cc2)C1 (centres undefined)	.	.	.	.	.
Cc1ccc(-c2nnn(CC(=O)N(Cc3cccs3)C(C(=O)NC3CCCCC3)c3ccco3)n2)o1 (centres undefined)	.	.	.	.	.
C[C@@H]1CN([C@H](C)CO)C(=O)Cc2cc(NC(=O)Cn3cnnn3)ccc2O[C@@H]1CN(C)Cc1ccc(Cl)c(Cl)c1	.	.	.	.	.
Cc1ccsc1C1Nc2ccc3ncccc3c2C2=C1C(=O)CCC2 (centres undefined)	.	20032	.	.	.
CC(=O)c1nn(-c2cccc(Br)c2)cc1C(=O)c1ccc(C)cc1	.	?	?	?	.
CC(C)C(=O)N1CCCC1(C)C(=O)Nc1ccc(-n2cccc2)cc1 (centres undefined)	/	.	.	.	.
CCCC(=O)N1CCCC1(C)C(=O)Nc1ccc2cn[nH]c2c1 (centres undefined)	/	.	.	.	.
CCC1CCCCN1Cc1ccc(CNS(=O)(=O)c2ccc3c(c2)oc(=O)n3C)o1 (centres undefined)	.	22053	.	.	.
O=[N+]([O-])c1cc(-c2ccc(/C=N/n3cnnc3)o2)ccc1Cl	.	.	.	.	.
Cc1ccc(NC(=O)NCc2ccc3[nH]c(C)cc3c2)cc1	.	.	.	.	.
CCCCOC(=O)Nc1ccc(S(=O)(=O)Nn2cnnc2)cc1	.	29599	.	.	?
O=C(Nc1ccc(F)cc1)NC1(C(=O)NCc2ccco2)CCCCC1	.	16458	.	.	.
O=C(Nc1cc(Cl)cc(Cl)c1)C(NCCO)c1ccccc1 (centres undefined)	.	22640	.	.	.
COc1ccc(Nc2nc3c(C)cccc3cc2C#N)c(OC)c1	.	.	.	.	.
S=C1CC2CCCC(C2)N1 (centres undefined)	.	.	.	.	.
CCCCOc1ccc(C(=O)Nc2ccc(S(=O)(=O)Nc3cc(C)on3)cc2)cc1OC	56	.	.	.	.
O=C(c1cccc(S(=O)(=O)N2CCOCC2)c1)N1CCCc2ccccc21	.	.	.	.	.
COc1ccc(OC)c(-c2c[n+](=O)c3c(n2[O-])CCCC3)c1	.	.	.	.	.
Cc1ccc(S(=O)(=O)N2CCCC2C(=O)N(C)Cc2cccs2)cc1 (centres undefined)	.	19722	.	.	?
SMILES	MazF activator	Bead autofluor	Anthrax LF prot	BoNT F protease	BoNT-A LC inh2
Cc1ccc(NC(=O)CSc2nc3ccccc3c(=O)n2CCCC(=O)N2CCCC2)cc1	.	22956	.	.	.
Cc1c2c(nc3c(C(=O)NC4CC4)cnn13)CCCC2	.	21129	.	.	.
CC(C)(C)c1ccc(Oc2ccc(NC(=O)c3ccccc3C(=O)O)cn2)cc1	.	.	?	47.5	.
Cc1ccc(S(=O)(=O)Nc2ccc3cc([N+](=O)[O-])ccc3c2[N+](=O)[O-])cc1	.	.	.	.	.
O=c1[nH]cnc2sc3c(c12)CCCC3	.	23869	.	.	.
COc1ccc(N2CCN(C(=O)Cc3ncc(C(F)(F)F)cc3Cl)CC2)cc1	.	23985	.	.	.

Screening data from PubChem BioAssay.
